From PubChem BioAssay
The source made the active and inactive calls.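 Rule for the calls, unless noted: active = fluorescence slope after compound addition differing from the mean of all screened samples at 99.7% confidence, in either direction; inactive = the rest.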

Columns and labels:
[1] = inhibitors of TNFa-induced NFkB p65 translocation, primary screen, imaging, HUVEC, MLSMR starter and 10KST1 sets (AID 438;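 active = inhibition above 20% together with a positive visual image hit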;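 note: compound added about 3h40 before a 20 min TNFalpha stimulation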;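 for inhibition: signal is the nuclear over cytoplasmic p65 intensity ratio per well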); details: HUVEC TNFa-induced p65 nuclear translocation; cell count: measured here: nuclei count (cytotoxicity indicator), at 2.08 µM; inhibition: at 2 µM, stronger effect = higher value, 0% TNFa-plus-vehicle, 100% no-TNFa wells
[2] = reduction of polyQ htt aggregates in cells – imaging, exon1htt(103Q)mCFP cells, high-content imaging, primary screen (AID 483;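 active = visual image review flags a hit and inhibition of aggregation exceeds 20%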;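 note: compound exposure lasted 3 days before fixation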;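 for nuclei count: percent of the per-plate median nuclei count of sample wells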); details: exon1htt(103Q)mCFP cell line, aggregate imaging, at 2 µM; inhibition of aggregation: stronger effect = higher value; nuclei count: measured here: cell count, toxicity
[3] = endothelial E-selectin expression blockers – imaging, HUVEC, immunofluorescence, MLSMR starter and 10KST1 sets, primary screen (AID 487;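 active = visually confirmed hit in the image check and inhibition above 20%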;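 for inhibition: signal is fraction of cell area covered by stained E-selectin grains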;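 for nuclei count: 100% = median nuclei count of all wells on the same plate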); details: HUVEC TNFalpha-induced E-selectin immunofluorescence imaging, at 2 µM; inhibition: stronger effect = higher value; nuclei count: measured here: cell number, toxicity
[4] = target: Voltage-gated potassium channel subunit beta-2 (Rattus norvegicus) (UniProt P62483); assay: inhibitors of rat Kvbeta2 reductase activity – biochemical, NADPH fluorescence, primary screen (AID 622;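 active = fluorescence slope higher than the sample average by over 3 SD, cut at about -0.22 in these data, passing the limit was not always enough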;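 note: slope of raw intensity against log time taken from 70 to 1610 s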); details: recombinant KvBeta, 4-cyanobenzaldehyde reduction, at 10 µM, stronger effect = higher value
[5] = target: Voltage-gated potassium channel subunit beta-2 (Rattus norvegicus) (UniProt P62483); assay: enhancers of rat Kvbeta2 NADPH turnover – biochemical, NADPH fluorescence, primary screen (AID 623;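 active = NADPH fluorescence slope more negative than the mean of all samples by about 3 SD, 99.7% confidence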;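 note: fluorescence intensity change per second fitted from 20 to 320 s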); details: Recombinant KvBeta, NADPH fluorescence decrease slope, 10 min; at 10 µM; stronger effect = lower value
[6] = target: Alpha-2C adrenergic receptor (Homo sapiens) (UniProt P18825); assay: compounds altering alpha2C-coupled GIRK flux – cell-based, HEK293 alpha2C/GIRK1/2, thallium flux, primary screen (AID 624); details: thallium flux BTC fluorescence, at 10 µM, actives lie on both sides;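 note: slope of fluorescence ratio to pre-addition baseline per second over 15 to 24 s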
[7] = blockers of RIG-like receptor reporter activation – cell-based, Sendai virus stimulus, luciferase, 10K MLSCN set, TLR/RLR signaling modifier project, primary screen (AID 602276;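 active = inhibition at or above 50% at 10 µM; inactive = inhibition below 50%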;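 note: firefly luciferase from ISG56 promoter only with Renilla not read in this screen; 0% = Sendai virus plus DMSO and 100% = medium plus DMSO without virus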); details: HEK293 RL24 IRF3 luciferase reporter, at 10 µM, stronger effect = higher value
[8] = TLR3 IRF3 reporter activation blockers – cell-based, poly I:C stimulus, luciferase, 10K MLSCN set, primary screen (AID 602277;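 active = inhibition of the reporter signal at or above 50%; inactive = inhibition below 50%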); details: HEK293-TLR3 RL24 IRF3 luciferase reporter, at 10 µM, stronger effect = higher value

Chain of Voltage-gated potassium channel subunit beta-2 (Rattus norvegicus) (P62483 whole entry, looked up): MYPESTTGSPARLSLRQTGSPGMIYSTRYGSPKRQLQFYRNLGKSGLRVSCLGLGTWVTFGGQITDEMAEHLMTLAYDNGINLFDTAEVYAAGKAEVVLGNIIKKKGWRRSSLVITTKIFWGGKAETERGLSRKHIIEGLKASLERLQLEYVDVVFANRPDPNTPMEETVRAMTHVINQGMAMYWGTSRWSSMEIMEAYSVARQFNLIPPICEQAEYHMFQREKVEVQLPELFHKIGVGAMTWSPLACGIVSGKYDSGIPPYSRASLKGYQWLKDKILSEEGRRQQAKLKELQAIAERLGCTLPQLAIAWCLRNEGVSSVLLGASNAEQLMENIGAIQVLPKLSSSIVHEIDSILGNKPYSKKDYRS
Chain of Alpha-2C adrenergic receptor (Homo sapiens) (P18825 whole entry, looked up): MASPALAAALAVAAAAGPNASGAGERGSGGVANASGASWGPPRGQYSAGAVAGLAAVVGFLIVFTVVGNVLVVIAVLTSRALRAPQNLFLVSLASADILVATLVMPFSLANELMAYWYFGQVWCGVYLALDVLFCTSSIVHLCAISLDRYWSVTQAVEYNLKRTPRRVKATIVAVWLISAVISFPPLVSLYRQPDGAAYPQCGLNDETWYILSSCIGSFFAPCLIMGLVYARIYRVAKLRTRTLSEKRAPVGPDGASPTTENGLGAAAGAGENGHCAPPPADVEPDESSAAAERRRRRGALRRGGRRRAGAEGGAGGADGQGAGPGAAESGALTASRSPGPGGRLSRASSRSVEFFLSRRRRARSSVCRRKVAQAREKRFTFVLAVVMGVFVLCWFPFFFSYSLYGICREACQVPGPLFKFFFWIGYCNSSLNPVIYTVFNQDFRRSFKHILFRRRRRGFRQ

| SMILES | cell count [1] | inhibition [1] | inhibition of aggregation [2] | nuclei count [2] [%] | inhibition [3] | nuclei count [3] [%] | fluorescence slope [4] | NADPH fluorescence slope [5] | slope [6] | inhibition [7] | inhibition [8] |
| --- | --- | --- | --- | --- | --- | --- | --- | --- | --- | --- | --- |
| COc1ccc(Cn2nnnc2C(c2cccs2)N2CCOCC2)cc1 (stereo not drawn) | 572 | -4.8% (inactive) | -10.4% (inactive) | 98.8 | -10.4% (inactive) | 114 | -0.419 (inactive) | 1.2e-06 (inactive) | 0.00389 (inactive) | -1.07% (inactive) | -0.428% (inactive) |
| O=C(Cn1cc2c(n1)CCCCC2)N1CCc2ccccc2C1 | 670 | 12% (inactive) | 15.4% (inactive) | 88.6 | 27.7% (inactive) | 85.1 | -0.631 (inactive) | 1.4e-05 (inactive) | 0.0057 (inactive) | -16% (inactive) | -17.6% (inactive) |
| COC(=O)C1CCN(C(=O)c2sc3nc(-c4ccc(F)cc4)cn3c2C)CC1 | 654 | -6.1% (inactive) | -14.7% (inactive) | 105 | -65.8% (inactive) | 120 | -0.487 (inactive) | -4.6e-05 (inactive) | 0.00421 (inactive) | 10.2% (inactive) | 3.27% (inactive) |
| Cc1cc(=O)n2nc(N3CCCC(C(=O)N4CCN(C)CC4)C3)sc2n1 (stereo not drawn) | 465 | -0.8% (inactive) | 19.6% (inactive) | 92.4 | -186% (inactive) | 126 | -0.313 (inactive) | -3.4e-05 (inactive) | 0.00576 (inactive) | -7.33% (inactive) | 5.83% (inactive) |
| CN1C(=O)CCC1(O)c1ccccc1 (stereo not drawn) | 565 | -9.2% (inactive) | 18.6% (inactive) | 54.1 | -51.3% (inactive) | 103 | -0.392 (inactive) | 1.8e-06 (inactive) | 0.00341 (inactive) | 11.4% (inactive) | 38.2% (inactive) |
| CN1CCc2c(sc3c2c(=O)n(-c2ccccc2)c2nnc(SCc4ccc(F)cc4)n32)C1 | 375 | 2.1% (inactive) | 9.2% (inactive) | 73.7 | -45% (inactive) | 210 | -0.608 (inactive) | -5.9e-06 (inactive) | 0.00622 (inactive) | 4.98% (inactive) | -12.6% (inactive) |
| Cc1ccc(C2c3sc(=O)[nH]c3SC3C(=O)NC(=O)C32)cc1 (stereo not drawn) | 401 | 6.1% (inactive) | 11.3% (inactive) | 88.3 | -18% (inactive) | 99.5 | -0.558 (inactive) | -2.2e-05 (inactive) | 0.00486 (inactive) | 1.16% (inactive) | 58.9% (active) |
| Cc1ccc(-c2noc(C3CCCN(C(=O)c4ccccc4)C3)n2)o1 (stereo not drawn) | 490 | 5.2% (inactive) | -19.1% (inactive) | 112 | -102% (inactive) | 125 | -0.372 (inactive) | -1.7e-05 (inactive) | 0.00371 (inactive) | -20% (inactive) | -111% (inactive) |
